Results on eight compounds are retold here after PubChem BioAssay (NCI).

Molecules are shown by their SMILES. Compounds without any hit were thinned out: in the full panel of roughly 83,000, 20% have a hit.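 A percent growth of 40 corresponds to 60% growth inhibition; 0 means no net growth; -100 means all cells died. Active threshold: below 10.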 Unmarked numbers belong to inactive results. The source made the active and inactive calls.

Among the test systems are DU-145 prostate; K-562 leukemia; MALME-3M melanoma; MDA-MB-231 breast; RXF 393 renal; SF-268 CNS; SF-295 CNS; SF-539 CNS; UACC-257 melanoma; M14 melanoma; HCT-15 colon; HT29 colon; SNB-75 CNS; SNB-19 CNS; U251 CNS; PC-3 prostate; SK-MEL-5 melanoma; UACC-62 melanoma; LOX IMVI melanoma; SK-MEL-28 melanoma.
Common to all, as to assay: NCI-60 one-dose screen, 48 h (100 = growth as untreated, 0 = no growth, -100 = all killed)
What all share (conditions): 10 µM unless noted

As to `Cc1nc2sc(C(=O)Nc3cccc(Br)c3)c(N)c2cc1C(O)c1ccccc1` (stereo not given), the growth in the assay with DU-145 prostate is 23.8%; in the assay with K-562 leukemia it was 7.97% (active); with MALME-3M melanoma, 55%; with MDA-MB-231 breast, 24.2%; in the assay on RXF 393 renal, 28.2%; in the assay with SF-268 CNS, 42.4%. The growth in the assay on SF-295 CNS is 40.2%; in the assay on SF-539 CNS, 6.22% (active); in the assay on UACC-257 melanoma it was 38.8%; in the assay with M14 melanoma it was 16.7%; in the assay with HCT-15 colon, 21%; in the assay with HT29 colon, 18.1%. Moreover, the growth in the assay with SNB-75 CNS is 55.4%; in the assay with SNB-19 CNS, 33.8%; in the assay with U251 CNS, 11.1%; in the assay on PC-3 prostate, 30.2%; in the assay on SK-MEL-5 melanoma, 17.9%; with UACC-62 melanoma it was 26.2%. For the same compound, the growth is 48% with LOX IMVI melanoma and 61.9% in the assay with SK-MEL-28 melanoma.

`Cc1cc(=O)oc2cc(OCc3nn4c(Nc5nc6ccccc6s5)c(-c5ccccc5)nc4s3)ccc12`: the growth was 97.7% in the assay on DU-145 prostate; -59.3% (active) in the assay with K-562 leukemia; 93.7% in the assay on MALME-3M melanoma; 83.1% in the assay with MDA-MB-231 breast; 102% in the assay on RXF 393 renal; 86.1% in the assay on SF-268 CNS. The growth was 90.2% with SF-295 CNS; 96.1% with SF-539 CNS; 93.9% in the assay with UACC-257 melanoma; 100% in the assay on M14 melanoma; 91.3% in the assay on HCT-15 colon; 102% in the assay with HT29 colon. In addition, the growth with SNB-75 CNS was 84.4%; in the assay on SNB-19 CNS it was 74.7%; in the assay with U251 CNS, 96.7%; in the assay with PC-3 prostate it was 87%; in the assay on SK-MEL-5 melanoma, 99.2%; with UACC-62 melanoma it was 84.4%. In addition, the growth with LOX IMVI melanoma was 95.8%; in the assay with SK-MEL-28 melanoma, 102%.

For `NC(Cc1ccc(O)c([N+](=O)[O-])c1)C(=O)O` (stereo not given), the growth in the assay with DU-145 prostate is 106%; with K-562 leukemia, 101%; in the assay on MALME-3M melanoma, 109%; with MDA-MB-231 breast, 113%; with RXF 393 renal it was 108%; with SF-268 CNS it was 99.8%. In addition, the growth is 117% with SF-295 CNS; 100% with SF-539 CNS; 99.8% in the assay with UACC-257 melanoma; 101% in the assay on M14 melanoma; 98.5% in the assay with HCT-15 colon; 99.1% with HT29 colon. In addition, the growth in the assay with SNB-75 CNS is 97.2%; in the assay with SNB-19 CNS, 105%; in the assay with U251 CNS, 97.2%; in the assay on PC-3 prostate, 90.5%; in the assay on SK-MEL-5 melanoma, 105%; in the assay with UACC-62 melanoma it was 103%. Moreover, the growth with LOX IMVI melanoma was 94.3%; in the assay on SK-MEL-28 melanoma, 99.9%.

For `CCOC(=O)n1cc(-c2nonc2-c2cn(C(=O)OCC)c3ccc(Br)cc23)c2ccccc21`, the growth with DU-145 prostate was 93.9%; in the assay with K-562 leukemia, 78%; with MALME-3M melanoma it was 83%; with MDA-MB-231 breast, 74%; with RXF 393 renal, 94.2%; in the assay on SF-268 CNS, 82%. In addition, the growth was 72.4% with SF-295 CNS; 98.4% with SF-539 CNS; 93.6% with UACC-257 melanoma; 78.8% with M14 melanoma; 76.8% with HCT-15 colon; 76.1% in the assay on HT29 colon. Also, the growth in the assay on SNB-75 CNS is 73.1%; with SNB-19 CNS, 93.5%; in the assay on U251 CNS, 89.8%; with PC-3 prostate, 69%; with SK-MEL-5 melanoma, 82.3%; in the assay on UACC-62 melanoma, 58.7%. Besides, the growth in the assay on LOX IMVI melanoma is 74.6%; in the assay on SK-MEL-28 melanoma, 100%.

Take `COc1ccc(/C=C(\C#N)n2nnc3cc(F)c(F)cc32)cc1`: the growth was 47.6% with DU-145 prostate; 8.72% (active) in the assay on K-562 leukemia; 45.6% in the assay on MALME-3M melanoma; 64.9% in the assay on MDA-MB-231 breast; 85.8% in the assay with RXF 393 renal; 68.6% with SF-268 CNS. Further, the growth is 72.3% with SF-295 CNS; 44.5% in the assay on SF-539 CNS; 81.9% with UACC-257 melanoma; 6.43% (active) with M14 melanoma; 29.9% with HCT-15 colon; 6.99% (active) in the assay with HT29 colon. For the same compound, the growth is 70.9% with SNB-75 CNS; 59.1% in the assay on SNB-19 CNS; 72.4% with U251 CNS; 41.2% with PC-3 prostate; 52.2% in the assay with SK-MEL-5 melanoma; 29.6% in the assay on UACC-62 melanoma. The growth in the assay on LOX IMVI melanoma is 47.1%; in the assay on SK-MEL-28 melanoma it was 58.1%.

Consider `C=CCSc1nnc(NC(=O)CCl)s1`, for which the growth in the assay on DU-145 prostate is 87.4%; in the assay with K-562 leukemia, 87.7%; in the assay with MALME-3M melanoma it was 73.8%; with MDA-MB-231 breast, 89.6%; in the assay on RXF 393 renal, 97.5%; in the assay on SF-268 CNS it was 91.9%. Further, the growth with SF-295 CNS was 101%; with SF-539 CNS, 101%; with UACC-257 melanoma it was 79.1%; in the assay on M14 melanoma it was 83.2%; in the assay on HCT-15 colon, 89.7%; in the assay on HT29 colon it was 110%. In addition, the growth is 103% with SNB-75 CNS; 89.8% in the assay on SNB-19 CNS; 92% in the assay with U251 CNS; 103% in the assay with PC-3 prostate; 88% with SK-MEL-5 melanoma; 88.8% with UACC-62 melanoma. Moreover, the growth with LOX IMVI melanoma was 7.79% (active); in the assay with SK-MEL-28 melanoma it was 99%.

Regarding `Cn1c(I)c(C#CCO[Si](C)(C)C(C)(C)C)c(=O)[nH]c1=O`, the growth was 99.9% in the assay with DU-145 prostate; 2.55% (active) in the assay on K-562 leukemia; -51.2% (active) with MALME-3M melanoma; 91.5% in the assay on MDA-MB-231 breast; -15.3% (active) in the assay with RXF 393 renal; 105% in the assay with SF-268 CNS. Moreover, the growth was 101% in the assay with SF-295 CNS; 104% in the assay with SF-539 CNS; 96.6% in the assay with UACC-257 melanoma; 83.1% in the assay with M14 melanoma; 91% in the assay with HCT-15 colon; 113% with HT29 colon. Moreover, the growth with SNB-75 CNS was 99.9%; in the assay with SNB-19 CNS, 104%; in the assay with U251 CNS it was 109%; in the assay with PC-3 prostate it was 96.5%; in the assay with SK-MEL-5 melanoma, 103%; in the assay with UACC-62 melanoma it was 101%. The values for the growth in the assay on LOX IMVI melanoma and with SK-MEL-28 melanoma were 99.9% and 30.7%, respectively.

In the case of `CN(C)Cc1ccc(O)c(C(=O)O)c1`, the growth is 114% in the assay on DU-145 prostate; 107% in the assay on K-562 leukemia; 116% with MALME-3M melanoma; 121% in the assay on MDA-MB-231 breast; 122% in the assay with RXF 393 renal; 104% in the assay with SF-268 CNS. For the same compound, the growth in the assay on SF-295 CNS is 123%; with SF-539 CNS, 100%; in the assay on UACC-257 melanoma, 109%; with M14 melanoma, 113%; with HCT-15 colon it was 107%; in the assay with HT29 colon, 107%. Moreover, the growth with SNB-75 CNS was 108%; with SNB-19 CNS, 109%; with U251 CNS, 93.3%; in the assay with PC-3 prostate, 105%; in the assay on SK-MEL-5 melanoma, 108%; in the assay on UACC-62 melanoma, 104%. Moreover, the results for the growth with LOX IMVI melanoma and in the assay with SK-MEL-28 melanoma were 99.4% and 119%, respectively.
